{"source": "the supplement of paper PMC3334620", "note": "The full ranking holds about 33,000 sequences; the median of “E-score (-0.5 to 0.5)” is about -0.011, and the highest 2% start at about 0.28. Shown is part of a subset that was picked to be rich in the highest values.", "data": [{"molecular_target": "T1, Gcr1 (UniProt P07261)", "T1 sequence": "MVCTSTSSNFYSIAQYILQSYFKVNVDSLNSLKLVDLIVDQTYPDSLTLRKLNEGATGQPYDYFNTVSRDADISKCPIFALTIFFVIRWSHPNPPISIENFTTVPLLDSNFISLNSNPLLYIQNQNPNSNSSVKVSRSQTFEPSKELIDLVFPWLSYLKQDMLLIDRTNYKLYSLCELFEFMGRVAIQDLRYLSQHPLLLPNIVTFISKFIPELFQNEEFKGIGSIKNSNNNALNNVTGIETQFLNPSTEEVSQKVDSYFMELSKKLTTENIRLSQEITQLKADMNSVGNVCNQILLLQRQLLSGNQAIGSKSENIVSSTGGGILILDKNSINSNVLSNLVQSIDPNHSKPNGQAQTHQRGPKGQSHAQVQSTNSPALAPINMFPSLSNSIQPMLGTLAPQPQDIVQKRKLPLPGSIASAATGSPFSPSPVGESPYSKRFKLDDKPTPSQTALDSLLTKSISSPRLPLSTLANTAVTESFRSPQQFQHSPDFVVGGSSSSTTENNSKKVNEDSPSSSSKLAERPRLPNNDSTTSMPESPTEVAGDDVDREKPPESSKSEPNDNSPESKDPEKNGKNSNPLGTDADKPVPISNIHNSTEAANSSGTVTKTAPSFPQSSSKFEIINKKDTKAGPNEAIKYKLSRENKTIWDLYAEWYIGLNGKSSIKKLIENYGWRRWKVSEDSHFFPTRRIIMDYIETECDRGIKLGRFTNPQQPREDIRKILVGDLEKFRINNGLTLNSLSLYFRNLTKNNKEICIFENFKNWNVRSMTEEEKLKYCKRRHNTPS", "assay": "PBM E-score (8-mer binding enrichment) (E-score (-0.5 to 0.5)); higher = stronger / more preferred TF binding", "details": "protein concentration: 100 nM; construct: GST-full length", "procedure": "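Universal 'all 10-mer' protein binding microarrays (Agilent AMADID 015681) probed with GST-tagged S. cerevisiae TFs (full-length or DBD) made by in vitro transcription/translation (PURExpress), about 100-200 nM. Bound TF was detected with fluorescent anti-GST. Each ungapped 8-mer (which stands for itself and its reverse complement) is scored by the PBM enrichment score (E-score), a modified Wilcoxon-Mann-Whitney statistic from -0.5 to +0.5, computed with the Universal PBM Analysis Suite. Scale: above 0.35 generally sequence-specific binding.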", "values": [{"sequence": "TAAGCGGA", "PBM E-score": -0.143}, {"sequence": "CATGCTAC", "PBM E-score": -0.123}, {"sequence": "GAACCCAA", "PBM E-score": 0.167}, {"sequence": "ACAAAGCT", "PBM E-score": 0.0432}, {"sequence": "ATCGGGTA", "PBM E-score": -0.136}, {"sequence": "AGGCAGTA", "PBM E-score": -0.0662}, {"sequence": "TCACCCAA", "PBM E-score": -0.00294}, {"sequence": "AAAAGAAG", "PBM E-score": 0.309}, {"sequence": "AGGATCCG", "PBM E-score": 0.0808}, {"sequence": "CGGGCATA", "PBM E-score": -0.232}, {"sequence": "CCAGTTGA", "PBM E-score": -0.0652}, {"sequence": "AGTGGAAC", "PBM E-score": 0.364}, {"sequence": "CTCAGAAA", "PBM E-score": -0.133}, {"sequence": "CGATGCCG", "PBM E-score": 0.145}, {"sequence": "ACGGCGCA", "PBM E-score": -0.265}, {"sequence": "TTCGCCAA", "PBM E-score": 0.0203}, {"sequence": "TAGTATGA", "PBM E-score": 0.0561}, {"sequence": "ATGGCGCG", "PBM E-score": 0.116}, {"sequence": "ACTTCCAA", "PBM E-score": 0.303}, {"sequence": "AAAACCGT", "PBM E-score": 0.0768}, {"sequence": "GACCACAA", "PBM E-score": 0.0254}, {"sequence": "AAGCTGCT", "PBM E-score": 0.185}, {"sequence": "ACGAATCT", "PBM E-score": 0.122}, {"sequence": "CAGAAGAA", "PBM E-score": 0.212}, {"sequence": "ACCACAAA", "PBM E-score": 0.236}, {"sequence": "AACTCGGA", "PBM E-score": 0.0328}, {"sequence": "AGGCAACC", "PBM E-score": 0.0186}, {"sequence": "CAGCTGCG", "PBM E-score": 0.061}, {"sequence": "GAAGCCCA", "PBM E-score": 0.368}, {"sequence": "ACGGTTGC", "PBM E-score": -0.264}, {"sequence": "CGGAGCAG", "PBM E-score": 0.0182}, {"sequence": "ATACGTAC", "PBM E-score": -0.00136}, {"sequence": "ACAGTCCT", "PBM E-score": -0.141}, {"sequence": "ACGATCCT", "PBM E-score": -0.0105}, {"sequence": "CACTTCTA", "PBM E-score": 0.00557}, {"sequence": "CCGGTTGA", "PBM E-score": 0.0186}, {"sequence": "CGGTAGCC", "PBM E-score": 0.296}, {"sequence": "AGAACCAC", "PBM E-score": 0.035}, {"sequence": "CGTATAAC", "PBM E-score": 0.269}, {"sequence": "CGGGCAGA", "PBM E-score": -0.0209}, {"sequence": "ATAAGAAC", "PBM E-score": 0.269}, {"sequence": "GAGTGGAA", "PBM E-score": 0.316}, {"sequence": "GGAGTACC", "PBM E-score": -0.0959}, {"sequence": "CCTCCCCG", "PBM E-score": 0.0903}, {"sequence": "CGGAAGAA", "PBM E-score": -0.0973}, {"sequence": "CCGCTCAG", "PBM E-score": 0.0454}, {"sequence": "AGGCGTCC", "PBM E-score": 0.387}, {"sequence": "CCCCACAG", "PBM E-score": -0.0776}, {"sequence": "GACACCTA", "PBM E-score": 0.0961}, {"sequence": "CCGCTAGA", "PBM E-score": -0.00443}, {"sequence": "ATATGCAT", "PBM E-score": -0.0625}, {"sequence": "CCTGTATA", "PBM E-score": 0.2}, {"sequence": "AGGGTTCA", "PBM E-score": -0.118}, {"sequence": "CCTGTGAG", "PBM E-score": -0.218}, {"sequence": "AAACAGGC", "PBM E-score": -0.117}, {"sequence": "ACAAGCTA", "PBM E-score": -0.0171}, {"sequence": "AGTCCTCG", "PBM E-score": -0.0287}, {"sequence": "CTGGAAGC", "PBM E-score": 0.45}, {"sequence": "CAATGGCA", "PBM E-score": -0.159}, {"sequence": "GACTGGAC", "PBM E-score": 0.0539}, {"sequence": "AAAGTCTT", "PBM E-score": -0.247}, {"sequence": "AGATTCCA", "PBM E-score": 0.426}, {"sequence": "GACATTCA", "PBM E-score": -0.094}, {"sequence": "GAAAACCA", "PBM E-score": 0.084}, {"sequence": "GCGGCAAC", "PBM E-score": 0.0813}, {"sequence": "CAGAAGCC", "PBM E-score": 0.306}, {"sequence": "CCGTATAA", "PBM E-score": 0.195}, {"sequence": "ACACGCAA", "PBM E-score": 0.127}, {"sequence": "AACTGATC", "PBM E-score": -0.114}, {"sequence": "GAGAACCC", "PBM E-score": -0.162}, {"sequence": "GAAGCCAA", "PBM E-score": 0.29}, {"sequence": "CGGTCGAG", "PBM E-score": 0.0179}, {"sequence": "CGGACGTC", "PBM E-score": 0.134}, {"sequence": "ATTCCGTC", "PBM E-score": 0.0616}, {"sequence": "GATTCGCC", "PBM E-score": 0.0655}, {"sequence": "GACCTAGC", "PBM E-score": -0.152}, {"sequence": "ATTCCTAC", "PBM E-score": 0.0721}, {"sequence": "GAAGCCTC", "PBM E-score": 0.283}, {"sequence": "CCTGTATC", "PBM E-score": 0.324}, {"sequence": "ATAGGAAT", "PBM E-score": 0.27}, {"sequence": "AAGACGCG", "PBM E-score": 0.278}, {"sequence": "CGCTCCCA", "PBM E-score": 0.132}, {"sequence": "AAGAAAAT", "PBM E-score": 0.304}, {"sequence": "GATTCCCC", "PBM E-score": 0.289}, {"sequence": "CTAGGAAC", "PBM E-score": 0.149}, {"sequence": "AAAAGAAC", "PBM E-score": -0.0325}, {"sequence": "ACAAGAAT", "PBM E-score": 0.252}, {"sequence": "CTTTCTAC", "PBM E-score": 0.0892}, {"sequence": "AACATCCC", "PBM E-score": -0.109}, {"sequence": "CAAAGGAC", "PBM E-score": -0.127}, {"sequence": "ACTGCACA", "PBM E-score": -0.211}, {"sequence": "TATGCCCA", "PBM E-score": -0.14}, {"sequence": "CCCTGTAA", "PBM E-score": 0.308}, {"sequence": "CGACTCGA", "PBM E-score": -0.0795}, {"sequence": "GATACCAA", "PBM E-score": 0.154}, {"sequence": "AGTAGCAC", "PBM E-score": 0.287}, {"sequence": "CATTGAAC", "PBM E-score": 0.0331}, {"sequence": "GATACCAC", "PBM E-score": 0.329}, {"sequence": "GAACTGGA", "PBM E-score": 0.303}, {"sequence": "ACGAAGCC", "PBM E-score": 0.428}, {"sequence": "AGAATCTA", "PBM E-score": 0.219}, {"sequence": "CCCCACAA", "PBM E-score": 0.305}, {"sequence": "AGGCGTCA", "PBM E-score": -0.194}, {"sequence": "GAGGATAC", "PBM E-score": -0.00197}, {"sequence": "ACGAAGCA", "PBM E-score": -0.12}, {"sequence": "CAACTGGA", "PBM E-score": 0.212}, {"sequence": "AATTAGGG", "PBM E-score": -0.012}, {"sequence": "AGTAGAAC", "PBM E-score": 0.0351}, {"sequence": "CGCCGGGC", "PBM E-score": -0.0527}, {"sequence": "AAAGTGGA", "PBM E-score": 0.24}]}]}
